These results are taken from PubChem BioAssay (NCATS).

Results filed as inconclusive are left out. Active and inactive are the calls of the source. Calls follow the shape of the dose curve; as a rule, active = well fitted inhibition curve with a large enough effect; inconclusive = small, poorly fitted or top-dose-only effect; inactive = flat fitted curve, though single readings scatter.

Test in all cases: qHTS profiling for inhibitors of Plasmodium falciparum proliferation (AID 504749); also: nearly all actives have a fitted effect of over 60% in size
What all share (details): P. falciparum in erythrocytes, SYBR Green DNA, 72 h; series mostly up to 28.7 µM

One assay concerns CP211. In short, it runs like this:
(§1)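 In a 72 h erythrocytic culture (37 C, humidified, 5% CO2) at 2.5% hematocrit and 0.3% starting parasitemia, compounds were tested; SYBR Green I in detergent lysis buffer stained parasite DNA overnight.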

The subject of another assay is CP215. In short, it runs like this: as §1
The test system of the next assay is CP217. In short, it runs like this:
as §1

A further assay concerns CP238. In short, it runs like this:
as §1

The test system of another assay is CP247. In short, it runs like this:
as §1

The subject of a further assay is CP250. Put shortly: as §1
The subject of the next assay is CP252. In short, it runs like this: as §1
The test system of the next assay is CP256. In short, it runs like this: as §1
Another assay has as its system CP262. In short, it runs like this:
as §1

The subject of a further assay is CP265. Put shortly:
as §1

Another assay has as its system CP268. Put shortly:
as §1

For the next assay, the system named is CP269. In short, it runs like this:
as §1

The test system of a further assay is CP291. Put shortly:
as §1

A further assay concerns CP305. Put shortly:
as §1

In another assay the test system is CP315. In short, it runs like this: as §1
In the next assay the test system is CP237. Put shortly: as §1
In a further assay the test system is CP260. In short, it runs like this: as §1
The subject of another assay is CP286. In short, it runs like this: as §1
The next assay has as its system CP297. In short, it runs like this:
as §1

A further assay relates to CP266. Put shortly: as §1
Potency is read from the fitted curve at half-maximal effect.

In the case of `CCCc1nc(C)c2c(=O)[nH]c(-c3cc(S(=O)(=O)N4CCN(CC)CC4)ccc3OCC)nn12`, the Potency entry in the assay on CP211, with CP215, in the assay with CP217, in the assay with CP238, in the assay with CP247 and in the assay on CP250 was “inactive” each time. Also, the Potency result in the assay on CP252, with CP256, in the assay with CP262, with CP265, in the assay on CP268 and with CP269 was “inactive” throughout. For the same molecule, the Potency result with CP291, in the assay with CP305 and in the assay on CP315 was “inactive” in each case.
Regarding `CCCN[C@H]1CCc2nc(N)sc2C1`, the Potency result in the assay on CP211, in the assay with CP215, in the assay on CP217, with CP237, in the assay with CP238 and in the assay on CP247 was “inactive” in each case. The Potency entry with CP250, in the assay with CP252, in the assay with CP256, in the assay with CP260, in the assay with CP262 and with CP265 was “inactive” in each case. The Potency result in the assay on CP268, with CP269, in the assay with CP286, with CP291, with CP297 and in the assay with CP305 was “inactive” each time. The Potency result in the assay with CP315 was “inactive”.
With `Nc1[nH]c(=O)ncc1F`, the Potency result in the assay on CP211, in the assay with CP215, in the assay with CP217, in the assay with CP237, with CP238 and with CP247 was “inactive” in each case. Further, the Potency entry in the assay on CP250, in the assay on CP252, with CP256, with CP260, with CP262 and with CP265 was “inactive” throughout. In addition, the Potency entry with CP266, in the assay with CP268, in the assay with CP269, in the assay with CP286, in the assay on CP291 and in the assay with CP297 was “inactive” each time. Moreover, the Potency result in the assay on CP305 and in the assay on CP315 was “inactive” throughout.
Consider `COc1cc2c(Nc3ccc(Br)cc3F)ncnc2cc1OCC1CCN(C)CC1`, for which the Potency entry in the assay on CP211, with CP266 and in the assay on CP315 was “inactive” in each case. The Potency in the assay on CP217 is 0.447 µM (active); in the assay with CP237, 3.98 µM (active); in the assay on CP238 it was 6.31 µM (active); in the assay on CP247, 1 µM (active); in the assay with CP250, 1.41 µM (active); with CP252, 1.12 µM (active). The Potency in the assay with CP256 is 3.16 µM (active); with CP260, 3.55 µM (active); in the assay on CP265, 3.98 µM (active); with CP268, 2.13 µM (active); with CP269, 5.36 µM (active); with CP286 it was 3.98 µM (active). In addition, the Potency in the assay on CP291 was 3.79 µM (active); with CP305, 2.39 µM (active).
Turning to `CCOC(=O)[C@H](CCc1ccccc1)N[C@H]1CS[C@H](c2cccs2)CN(CC(=O)O)C1=O`, the Potency result in the assay on CP211, with CP215, with CP237, with CP238, in the assay on CP247 and with CP250 was “inactive” throughout. Besides, the Potency result in the assay with CP252, with CP256, with CP260, in the assay on CP262, with CP265 and with CP266 was “inactive” in each case. Moreover, the Potency result in the assay with CP268, in the assay on CP269, in the assay with CP286, in the assay on CP291, in the assay with CP297 and with CP305 was “inactive” each time. Further, the Potency result in the assay with CP315 is “inactive”.
Consider `COc1cc(NCc2ccc3nc(N)nc(N)c3c2C)cc(OC)c1OC`, for which the Potency was 0.675 µM (active) with CP215; 0.282 µM (active) in the assay with CP217; 0.141 µM (active) in the assay on CP237; 0.631 µM (active) with CP238; 0.447 µM (active) in the assay on CP247; 0.794 µM (active) in the assay with CP250. For the same molecule, the Potency in the assay on CP252 was 0.251 µM (active); in the assay on CP256, 0.316 µM (active); in the assay on CP260, 0.158 µM (active); in the assay on CP262, 0.169 µM (active); with CP265 it was 3.16 µM (active); in the assay on CP266, 4.26 µM (active). The Potency is 0.953 µM (active) with CP268; 3.38 µM (active) in the assay on CP269; 0.178 µM (active) in the assay with CP286; 0.478 µM (active) in the assay with CP291; 0.426 µM (active) with CP297; 0.601 µM (active) with CP305. In addition, in the assay with CP315, the Potency is 0.849 µM (active).
With `CC1=CC(=O)c2ccccc2C1=O`, the Potency entry in the assay with CP211, in the assay with CP215, in the assay with CP217, in the assay with CP238, in the assay on CP252 and in the assay with CP256 was “inactive” each time. For the same molecule, the Potency entry in the assay with CP262, in the assay on CP265, with CP266, in the assay on CP268, with CP269 and with CP291 was “inactive” in each case. Further, the Potency entry with CP297, in the assay with CP305 and with CP315 was “inactive” each time.
For `COC(=O)Nc1nc2ccc(C(=O)c3ccccc3)cc2[nH]1`, the Potency result with CP211, in the assay with CP217, in the assay on CP237, in the assay on CP238, in the assay on CP247 and in the assay on CP250 was “inactive” in each case. Moreover, the Potency result in the assay with CP252, in the assay with CP256, in the assay on CP260, in the assay with CP262, with CP265 and in the assay with CP268 was “inactive” each time. The Potency entry in the assay with CP286, in the assay with CP297 and with CP315 was “inactive” in each case.
Take `COc1cc([C@@H]2c3cc4c(cc3[C@H](O)[C@H]3COC(=O)[C@H]23)OCO4)cc(OC)c1OC`: the Potency with CP215 was 13.5 µM (active); in the assay on CP237, 3.16 µM (active); in the assay on CP247, 10 µM (active); in the assay with CP250, 8.91 µM (active); in the assay with CP256, 8.91 µM (active); in the assay on CP260, 2.82 µM (active). Moreover, the Potency was 2.51 µM (active) in the assay on CP265; 9.53 µM (active) in the assay on CP268; 4.26 µM (active) with CP269; 4.47 µM (active) in the assay on CP286; 15.1 µM (active) with CP297; 6.75 µM (active) with CP305. Moreover, in the assay with CP262, the Potency result is “inactive”.
Turning to `CN1CCCC(n2nc(Cc3ccc(Cl)cc3)c3ccccc3c2=O)CC1` (stereo not drawn), the Potency entry with CP211, in the assay with CP238, in the assay on CP250, in the assay with CP252, in the assay on CP256 and in the assay with CP262 was “inactive” in each case. For the same molecule, the Potency result in the assay with CP266, in the assay with CP268, in the assay with CP269, with CP305 and with CP315 was “inactive” in each case.
Take `N[C@@H](Cc1ccc(O)c(O)c1)C(=O)O`: the Potency entry in the assay with CP211, in the assay on CP215, in the assay with CP262, with CP266, in the assay on CP268 and with CP269 was “inactive” each time. Besides, the Potency entry in the assay with CP291, in the assay with CP297, in the assay on CP305 and with CP315 was “inactive” throughout.
`COc1ccc(C(=O)CC(=O)c2ccc(C(C)(C)C)cc2)cc1`: the Potency result in the assay with CP211, in the assay with CP217, in the assay with CP238, in the assay with CP247, in the assay on CP250 and in the assay with CP252 was “inactive” each time. Besides, the Potency result with CP256, with CP262, in the assay with CP265, in the assay with CP266, in the assay on CP268 and with CP269 was “inactive” throughout. Also, the Potency entry with CP291, in the assay on CP297, with CP305 and in the assay on CP315 was “inactive” each time.
Consider `CCCCCCNC(=O)n1cc(F)c(=O)[nH]c1=O`, for which the Potency was 16.9 µM (active) in the assay on CP211, 7.08 µM (active) with CP286 and 12 µM (active) in the assay on CP291.
On to `CC(N)C12CC3CC(CC(C3)C1)C2` (stereo not drawn), for which the Potency entry in the assay on CP217, in the assay on CP250, in the assay on CP252, in the assay on CP256, in the assay with CP262 and in the assay with CP266 was “inactive” each time. In addition, the Potency result with CP269 and in the assay with CP315 was “inactive” in each case. The Potency in the assay with CP237 is 5.62 µM (active); with CP297, 7.57 µM (active).
In the case of `Oc1c(Cl)cc(Cl)c2cccnc12`, the Potency in the assay on CP217 was 8.91 µM (active); in the assay on CP237, 10 µM (active); with CP247 it was 8.91 µM (active); in the assay on CP250 it was 12.6 µM (active). Besides, the Potency result in the assay on CP266 and in the assay with CP315 was “inactive” each time.
